Where “and” joins values, the source holds several entries; their conditions need not be identical. Equal entries are not always repeated. In all, about 5,500 compounds went through this assay and about 2,000 (36%) were called active. Inconclusive results (about 18%) are left out. Rule as the data show it: active = normalized growth mostly below about 0.91 (no sharp cut-off); inconclusive = no clear call, values can overlap the other calls; inactive = mostly above about 0.92. This is one part of the list.
Assay: chemical genetic growth profiling, strain panel (AID 1159580);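 also: tested at 20 µM; growth read once vehicle control cultures reached saturation at 30 °C; 1 = growth at the plate median or of vehicle wells; lower values mean less growth of the strain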
Details: S. cerevisiae deletion strains, growth OD

Measured: normalized growth

NCC(CC(=O)O)c1ccc(Cl)cc1 (configuration not stated)
inactive: locus YAL013W, strain DEP1, active compounds read low 1.02 | locus YAL021C, strain ccr4, active compounds read low 0.99 | locus YAL026C, strain drs2, active compounds read low 0.997 | locus YAL030W, strain snc1, active compounds read low 1 | locus YAL040C, strain CLN3, active compounds read low 1.03 | locus YBL061C, strain skt5, active compounds read low 1 | locus YBR009C, strain hhf1, active compounds read low 0.968 | locus YBR021W, strain FUR4, active compounds read low 1.04 | locus YBR023C, strain chs3, active compounds read low 0.997 | locus YBR171W, strain sec66, active compounds read low 1.01 | locus YBR229C, strain ROT2, active compounds read low 1.01 | locus YBR231C, strain swc5, active compounds read low 1.01 | locus YBR279W, strain paf1, active compounds read low 0.994 | locus YCL011C, strain gbp2, active compounds read low 0.992 | locus YCL016C, strain dcc1, active compounds read low 0.976 | locus YCL029C, strain bik1, active compounds read low 0.993 | locus YCL061C, strain MRC1 (second series), active compounds read low 0.981 | locus YCL069W, strain vba3, active compounds read low 0.994 | locus YCR088W, strain abp1, active compounds read low 1 | locus YDL005C, strain med2, active compounds read low 1 | locus YDL035C, strain GPR1, active compounds read low 1.05 | locus YDL040C, strain nat1, active compounds read low 0.995 | locus YDL074C, strain BRE1, active compounds read low 1.03 | locus YDL101C, strain DUN1, active compounds read low 1.01 | locus YDL185W, strain tfp1, active compounds read low 0.993 | locus YDL192W, strain arf1, active compounds read low 0.991 | locus YDR001C, strain nth1, active compounds read low 0.995 | locus YDR069C, strain doa4, active compounds read low 1.02 | locus YDR101C, strain arx1, active compounds read low 0.979 | locus YDR137W, strain rgp1, active compounds read low 0.98 | locus YDR150W, strain NUM1, active compounds read low 1.01 | locus YDR159W, strain sac3, active compounds read low 0.945 | locus YDR162C, strain NBP2, active compounds read low 1.04 | locus YDR195W, strain ref2 0.995 | locus YDR297W, strain sur2, active compounds read low 1.01 | locus YDR318W, strain mcm21, active compounds read low 0.993 | locus YDR334W, strain swr1, active compounds read low 1 | locus YDR335W, strain msn5, active compounds read low 1 | locus YDR388W, active compounds read low 0.99 | locus YDR392W, strain spt3, active compounds read low 0.928 | locus YDR502C, strain sam2, active compounds read low 0.991 | locus YEL003W, strain gim4, active compounds read low 0.996 | locus YEL037C, strain rad23, active compounds read low 0.998 | locus YEL061C, strain CIN8 (second series), active compounds read low 1.01 | locus YEL061C, strain CIN8, active compounds read low 1.01 | locus YER002W, strain NOP16, active compounds read low 0.992 | locus YER015W, strain faa2, active compounds read low 1 | locus YER016W, strain bim1, active compounds read low 0.975 | locus YER110C, active compounds read low 0.978 | locus YER111C, strain swi4, active compounds read low 0.989 | locus YER155C, strain BEM2 (second series), active compounds read low 1.02 | locus YER155C, strain BEM2, active compounds read low 1.02 | locus YER167W, strain BCK2, active compounds read low 1.02 | locus YFR010W, strain ubp6, active compounds read low 1.01 | locus YGL078C, strain dbp3, active compounds read low 0.984 | locus YGL086W, strain mad1, active compounds read low 0.988 | locus YGL167C, strain pmr1, active compounds read low 0.99 | locus YGL173C, strain kem1, active compounds read low 1 | locus YGL227W, strain vid30, active compounds read low 1 | locus YGL240W, strain doc1, active compounds read low 1.03 | locus YGL248W, strain PDE1, active compounds read low 1.02 | locus YGL253W, strain hxk2, active compounds read low 0.966 | locus YGR078C, strain PAC10, active compounds read low 1.01 | locus YGR135W, strain pre9, active compounds read low 0.987 | locus YGR229C, strain SMI1, active compounds read low 0.955 | locus YGR252W, strain gcn5, active compounds read low 0.966 | locus YHR013C, strain ard1, active compounds read low 0.982 | locus YHR027C, strain rpn1, active compounds read low 0.98 | locus YHR030C, strain SLT2, active compounds read low 1.01 and 1.05 | locus YHR079C, strain IRE1 (second series), active compounds read low 0.984 | locus YHR079C, strain IRE1, active compounds read low 1.06 | locus YHR094C, strain hxt1, active compounds read low 0.985 | locus YHR129C, strain ARP1, active compounds read low 1.01 | locus YHR142W, strain chs7, active compounds read low 0.958 | locus YHR200W, strain rpn10, active compounds read low 0.987 | locus YIL066C, strain RNR3, active compounds read low 1.04 | locus YIL073C, strain SPO22, active compounds read low 0.986 | locus YIL125W, strain kgd1, active compounds read low 0.977 | locus YIR030C, strain dcg1, active compounds read low 1 | locus YJL092W, strain hpr5, active compounds read low 1.01 | locus YJL095W, strain BCK1 (second series), active compounds read low 1 | locus YJL095W, strain BCK1, active compounds read low 1.01 and 1.06 | locus YJL115W, strain asf1, active compounds read low 1.02 | locus YJL129C, strain trk1, active compounds read low 1 | locus YJL134W, strain LCB3, active compounds read low 1.01 | locus YJL154C, strain vps35, active compounds read low 0.991 | locus YJL164C, strain tpk1, active compounds read low 0.975 | locus YJL166W, strain qcr8, active compounds read low 1.01 | locus YJL168C, strain set2, active compounds read low 0.994 | locus YJL187C, strain SWE1 (second series), active compounds read low 1.01 | locus YJR043C, strain POL32, active compounds read low 1.03 | locus YJR066W, strain TOR1, active compounds read low 0.996

Reference: PubChem BioAssay AID1159580 (chemical genetic matrix, 2015)
